Data published in PubChem BioAssay (NCATS).
Results filed as inconclusive are left out. Where a call stands in place of a potency, no number is given. The source made the active and inactive calls. Calls come from the whole dose curve; as a rule, active = well fitted inhibition curve with a large enough effect; inconclusive = small, poorly fitted or top-dose-only effect; inactive = no such curve, though single readings can be large or run the other way. Residues, ends and D or L forms follow the SMILES beside them. *: point of attachment. Cbz = O=C(OCc1ccccc1)*

test: Counterscreen for APE1 Inhibitors: Fluorescent Dye Displacement Validation Assay (AID 1707); conditions: fluorescent dye displacement from DNA; series mostly up to 57.1 µM
Excerpt: In order to distinguish true inhibitors of DNA-processing enzymes from promiscuous DNA-binding compounds among screening assay hits, we developed a homogeneous and miniaturized assay based on fluorescent dye displacement test as originally described by Tse and Boger (Accounts of Chemical Research (2004) 37: 61-69). The assay is based on the strong enhancement of fluorescence when Thiazole Orange (ThO) binds to double-stranded DNA: conversely, in the presence of a DNA-binding compound, Thiazole Orange is displaced from the DNA and its fluorescence is reduced.
Buffer. 50 mM Tris-HCl (pH7.5) containing 50mM NaCl, 2 mM MgCl2, and 0.01% Tween-20.
Buffer containing 250 nM ThO in columns 3 and 4 as negative control (no dsDNA).
Reaction mixture: 250 nM ThO and 50 nM dsDNA at final concentration dispensed throughout the plate: in columns 1, 2, 5-48. Column 1 is neutral (100% activity).
5''TAMRA- TC ACC FTC GTA CGA CTC
3'' AG TGG GAG CAT GCT GAG
where F denotes tetrahydrofuran.
Control: Pintool transfer of control compound WB64 (W4761, Sigma-Aldrich) to column 2 of all assay plates as a two-fold 16-point dilution in duplicate (concentration range 5.75 uM - 0.175 nM).
Four uL of reaction mixtures were dispensed to 1536-well Greiner black solid bottom plates. Compounds (23 nL) were transferred […] in order to measure the endpoint fluorescence using 480 nm excitation and 540 nm emission fluorescence protocol.
Potency is the fitted concentration of half-maximal effect.

| SMILES | Potency |
| --- | --- |
| O=c1ccc2c(OCCCCc3ccccc3)c3ccoc3cc2o1 | inactive |
| CC(=O)[C@H]1CCC2C3CC=C4C[C@@H](OS(=O)(=O)O)CC[C@]4(C)C3CC[C@@]21C (stereo not given in full) | inactive |
| OC[C@H]1O[C@@H](n2cnc3cncnc32)[C@H](O)[C@@H]1O | inactive |
| Cn1cc(C(F)(F)F)nc1-c1ccc(OCC(O)CNCCOc2ccc(O)c(C(N)=O)c2)cc1 (stereo not given) | inactive |
| c1ccc2nc(C3=NCCN3)ccc2c1 | inactive |
| NC(=O)CNCCC(c1ccccc1)c1ccccc1 | inactive |
| C=CCN1CCc2c(cc(O)c(O)c2Cl)C(c2ccccc2)C1 (stereo not given) | inactive |
| CC#CCOC(=O)c1c(C)nc2sc3c(c2c1N)CCC(O)C3 (stereo not given) | inactive |
| CC(C)C[C@H](NC(=O)C1OC1C(=O)O)C(=O)NCCCCN=C(N)N (stereo not given in full) | inactive |
| N[C@@H](CCCC(=O)O)C(=O)O | inactive |
| CC(N)=NCCCC[C@@H](N)C(=O)O | inactive |
| COC(=O)[C@H](NC(=O)c1cc(-c2ccccc2)nc2ccccc12)c1ccccc1 | inactive |
| COC(=O)C(C)(N)Cc1ccc(O)cc1 (stereo not given) | inactive |
| CC(C)[C@H](NC(=O)OCc1ccccc1)C(=O)N[C@H](C=O)Cc1ccccc1 (Cbz-Val-Phe-aldehyde) | inactive |
| N[C@@H](Cc1c[nH]c2ccccc12)C(=O)O | inactive |
| Nc1ccc(-c2nc3ccc(-c4nc5ccc(N)cc5[nH]4)cc3[nH]2)cc1 | 25.1 µM (active) |
| CCC1(O)CC2CN(CCc3c([nH]c4ccccc34)[C@@](C(=O)OC)(c3cc4c(cc3OC)N(C=O)C3[C@]45CCN4CC=C[C@@](CC)([C@@H](OC(C)=O)[C@]3(O)C(=O)OC)[C@H]45)C2)C1 (stereo not given in full) | inactive |
| CC(C)Cn1c(=O)n(C)c(=O)c2[nH]cnc21 | inactive |
| Nn1nnc2ccccc21 | inactive |
| O=C(O)c1ccccc1Nc1ccccc1 | inactive |

| SMILES | Potency |
| --- | --- |
| NC1(C(=O)O)CCc2cc(C(=O)O)ccc21 (stereo not given) | inactive |
| COc1ccccc1N1CCN(CCN(C(=O)c2ccc(F)cc2)c2ccccn2)CC1 | inactive |
| CN1CCN(c2nc3cc(C(F)(F)F)ccc3n3cccc23)CC1 | inactive |
| CN[C@H](CC(=O)O)C(=O)O | inactive |
| Nc1ccc(CCNc2ncnc3c2ncn3C2OC(CO)C(O)C2O)cc1 (stereo not given) | inactive |
| CC(N)(Cc1ccc(O)cc1)C(=O)O (stereo not given) | inactive |
| NC(N)=NC(N)=Nc1ccccc1 | inactive |
| CCCCCCN(CCCCCC)C(=O)Cc1c(-c2ccc(F)cc2)[nH]c2ccccc12 | inactive |
| NCCCCN | inactive |
| S=C(S)N1CCCC1 | inactive |
| O=C1OC(=O)C2C3CCC(O3)C12 (stereo not given) | inactive |
| CCOC(=O)C12CC1/C(=N/O)c1ccccc1O2 (stereo not given) | inactive |
| Cn1ccnc1 | inactive |
| O=C(O)C1CCCNC1 (stereo not given) | inactive |
| O=C(O)C1CN(CCCP(=O)(O)O)CCN1 (stereo not given) | inactive |
| COc1ccccc1N1CCN(CCCNc2c(C)c(=O)n(C)c(=O)n2C)CC1 | inactive |
| NS(=O)(=O)c1cccc2c1c([N+](=O)[O-])cc1nc(O)c(O)nc12 | inactive |
| NCCCNCCCCNCCCN | inactive |
| CNc1ncnc2c1ncn2[C@H]1C[C@H](OP(=O)(O)O)[C@@H](COP(=O)(O)O)O1 | inactive |
| CCCCCCCCCC[Si](C)(C)CCC(=O)NC(Cc1ccc(C)cc1)c1ccccc1 (stereo not given) | inactive |
